According to PubChem BioAssay AID1851 (National Center for Advancing Translational Sciences (NCATS), 2009):
“And” between values parts separate entries of the source, which are not always exact repeats. Equal values may be shown once. In all, about 16,000 compounds went through this assay and about 5,800 (36%) were called active. Not shown: some 23% with an inconclusive outcome. Some of the results follow. Unmarked numbers belong to inactive results. Calls come from the whole dose curve; as a rule, active = well fitted curve in the direction sought with a large enough effect; inconclusive = small, poorly fitted or top-dose-only effect, or effect the other way; inactive = no such curve, though single readings can be large or run the other way.

target: Cytochrome P450 2C19 (Homo sapiens) (UniProt P33261); assay: Cytochrome panel assay with activity outcomes; settings: recombinant CYP, pro-luciferin dealkylation, luminescence, p450-cyp2c19; series mostly up to 57.1 µM
% is set by controls: 0 for no effect and ±100 for the full control effect.

Cytochrome P450 2C19 (Homo sapiens), sequence (P33261 whole entry, looked up): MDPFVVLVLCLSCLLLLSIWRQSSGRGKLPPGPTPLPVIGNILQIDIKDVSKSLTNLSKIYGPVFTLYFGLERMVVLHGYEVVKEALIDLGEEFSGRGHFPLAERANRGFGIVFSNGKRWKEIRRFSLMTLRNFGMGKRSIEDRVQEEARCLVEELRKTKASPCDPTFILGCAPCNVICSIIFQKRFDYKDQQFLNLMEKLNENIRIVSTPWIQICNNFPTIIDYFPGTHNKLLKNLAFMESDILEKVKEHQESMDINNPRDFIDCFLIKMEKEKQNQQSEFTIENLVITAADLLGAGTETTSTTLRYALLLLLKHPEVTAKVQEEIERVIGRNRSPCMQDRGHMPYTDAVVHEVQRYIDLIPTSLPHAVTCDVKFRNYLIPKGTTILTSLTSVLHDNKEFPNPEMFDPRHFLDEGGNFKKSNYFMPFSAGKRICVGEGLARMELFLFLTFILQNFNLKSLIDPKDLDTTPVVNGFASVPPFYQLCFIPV

Row | SMILES | AC50 | activity, negative = inhibition
1 | COc1cc(-c2nnc(SCC(=O)Nc3ccc4c(c3)OCCO4)o2)cc(OC)c1OC | 11.2 µM (active) | –
2 | O=C(O)CNC(=O)[C@@H](CS)Cc1ccccc1 | – | 55.1% [at 25.6 µM]
3 | Cc1c(-c2ccc(F)cc2)nc(N)c(C#N)c1-c1cccs1 | 4.47 µM (active) | –
4 | COc1ccc(NC(=O)c2cc(S(=O)(=O)N3CCS(=O)(=O)CC3)ccc2Cl)cc1 | inactive | –
5 | O=S(=O)(c1ccccc1)N1CCC2(CCCN(c3ccccn3)C2)CC1 | 0.158 µM (active) | –
6 | NCCS(=O)O | inactive | –
7 | O=C(c1ccc2c(=O)n(Cc3ccco3)c(=S)[nH]c2c1)N1CCN(c2ccccc2)CC1 | 2.24 µM (active) | –
8 | CC(C)=NO[C@@H](C)c1cn([C@H](CO)Cc2ccccc2)nn1 | – | -12.3% [at 11.4 µM] and -23.6% [at 11.4 µM]
9 | COc1ccc(-c2cc3ccccc3n2CC(O)CNCCO)cc1 (centres undefined) | 14.1 µM (active) | –
10 | CC(C)(C)NC(=O)CSc1nnc(Cc2ccc3c(c2)OCO3)n1C1CCCCC1 | inactive | –
11 | COc1cc(/C=N/NC(=O)c2ccncc2)ccc1OC(=O)c1ccc([N+](=O)[O-])cc1 | 14.1 µM (active) | –
12 | N#Cc1cccc(NC(=O)N2CC3(CCN(C(=O)c4cnccn4)CC3)C2)c1 | inactive | –
13 | Cc1cc(C)c(S(=O)(=O)N2CCN(c3ccc([N+](=O)[O-])c(NCC4CCCO4)c3)CC2)c(C)c1 (centres undefined) | 3.16 µM (active) | –
14 | COc1ccc(OC)c2[nH]c(=O)c(CCNC(=O)C3CCCCC3)cc12 | 10 µM (active) | –
15 | CC(C)CC(=O)N[C@H](C(=O)N[C@H](C(=O)N[C@@H](CC(C)C)[C@H](O)CC(=O)N[C@@H](C)C(=O)N[C@@H](CC(C)C)[C@H](O)CC(=O)O)C(C)C)C(C)C | inactive | –
16 | Cc1cc2ccccc2c[n+]1CC(O)C[n+]1cc2ccccc2cc1C | – | 3.92% [at 11.4 µM]
17 | CCC(CC)C(=O)NCc1ccc2c(c1)cc(C)n2C | 14.1 µM (active) | –
18 | CCNc1ncc2nc(-c3cccs3)c(=O)n(C[C@H]3CCCO3)c2n1 | inactive | –
19 | Cc1nn(C)c(Cl)c1NC(=O)OCc1ccc(Cl)cc1Cl | 2.24 µM (active) | –
20 | O=C(O)CCC(=O)c1ccc2sc3ccccc3c2c1 | – | 9.52% [at 11.4 µM]
21 | CN[C@]1(C)[C@H]2CC[C@@H](C2)C1(C)C | inactive | –
22 | O=S1(=O)N[C@H]2CC[C@@H]3NS(=O)(=O)N[C@H]4CC[C@H](N1)N4S(=O)(=O)N23 | – | 11.2% [at 11.4 µM]
23 | COc1c(Cl)cc(Cl)cc1CNCCNCCO | inactive | –
24 | NCCCCCCNS(=O)(=O)c1cccc2c(Cl)cccc12 | 200 nM (active) and 10 nM (active) | –
25 | Cc1oc(-c2ccccc2F)nc1CS(=O)(=O)CC(=O)NCCCN(C)C1CCCCC1 | inactive | –

Row | SMILES | AC50 | activity, negative = inhibition
26 | COc1ccc(-c2nc3cnc(Nc4ccccc4)nc3n(CCC#N)c2=O)cc1 | inactive | –
27 | CS(=O)(=O)Nc1cccc(-c2cncnc2Nc2ccc(F)cc2)c1 | inactive | –
28 | COC(=O)[C@@]1(Cc2ccccc2)[C@H]2c3cc(C(=O)N4CCCC4)n(Cc4ccc(C)o4)c3C[C@H]2CN1C(=O)c1ccccc1 | 2.51 µM (active) | –
29 | CC1(C)CC(NCc2ccc3c(c2)OCO3)CCO1 (centres undefined) | 11.2 µM (active) | –
30 | CCSC[C@@H](N)C(=O)O | – | 17.8% [at 11.4 µM]
31 | O=C(Nc1cnn(Cc2ccc(Cl)cc2Cl)c1)c1cc(-c2cccs2)on1 | 4.47 µM (active) | –
32 | CCC[C@H](Sc1nc(N)nc2nc[nH]c12)C(=O)O | – | 25% [at 11.4 µM]
33 | Nc1ncnc2c1ncn2C[C@@H](O)C(=O)O | – | -17.6% [at 11.4 µM]
34 | COc1ccc2[nH]cc(CCNc3ncnc4ccc(-c5ccccc5C#N)cc34)c2c1 | 2 µM (active) | –
35 | Cn1c(=O)c2c(nc(N3CCN(c4ccccn4)CC3)n2Cc2ccccc2Cl)n(C)c1=O | 3.16 µM (active) | –
36 | COc1ccc(C(=O)NCC(c2ccc(F)cc2)N2CCOCC2)cc1S(=O)(=O)N1CCCC1 (centres undefined) | 6.31 µM (active) | –
37 | C[C@@H](C(=O)Nc1ccc2ccccc2c1)[C@@H]1C[C@@]1(C)[C@@H](NC(=O)Oc1ccc(F)cc1)c1ccccc1 | inactive | –
38 | Nc1ncnc2c1ncn2[C@H]1O[C@@H](C(=O)O)[C@@H](O)[C@H]1O | – | -9.53% [at 11.4 µM]
39 | Cc1cccc(-n2nc([N+](=O)[O-])c(=NCc3cccnc3)n2O)c1 | 6.31 µM (active) | –
40 | Cc1cc(C)c(-c2cc([C@H](C)O/N=C3/[C@H]4OC4[C@@H](O)[C@H]4[C@H]3CCn3c(=O)n(-c5ccccc5)c(=O)n34)on2)c(C)c1 (some centres undefined) | – | -40% [at 11.4 µM]
41 | COc1cc(/C=C(/C#N)c2nc3ccccc3[nH]2)ccc1OCC(=O)Nc1ccccc1C | 4.47 µM (active) | –
42 | COc1ccccc1CN1CC2(CCN(C(=O)c3cnccn3)CC2)C1 | inactive | –
43 | CC(=O)OC[C@@H]1O[C@H](C/C=N\O[C@@H](C)c2cn([C@H](CO)Cc3ccccc3)nn2)C=C[C@@H]1OC(C)=O | – | 25.9% [at 11.4 µM] and 17.9% [at 11.4 µM]
44 | COC(=O)[C@@H]1CC[C@H](C)[C@@H](c2ccc(C)cc2)N1C(=O)c1ccc(/C=N\O[C@@H]2O[C@H](COC(C)=O)[C@H](OC(C)=O)[C@H](OC(C)=O)[C@H]2OC(C)=O)cc1 | – | -28.1% [at 11.4 µM]
45 | Cc1nnc(SCC(=O)N2CC(=O)Nc3ccccc32)n1Cc1ccccc1 | inactive | –
46 | CCOc1ccc(NC(=O)N2CCC(c3ccc(C)cc3)C2)cc1 (centres undefined) | inactive | –
47 | CCC/C=C(\CCC)C(NC(=O)c1cccs1)c1ccc(C(F)(F)F)cc1 (centres undefined) | 0.316 µM (active) | –
48 | O=C(O)c1c2c(c(O)c3c1CN(C1CCCCC1)CO3)OCN(C1CCCCC1)C2 | – | 22.2% [at 11.4 µM]
49 | COc1ccc(O[C@H]2C=C[C@@H](c3ccccc3)O[C@H]2COC(=O)CC/C(C)=N\O[C@@H](C)c2cn([C@H]3COC[C@H]3O)nn2)cc1 | 2.51 µM (active) | –
